Reference: PMC4336329 (PLoS ONE, 2015)
Among all 310,000 compounds or so, about 14,000 (4.5%) showed an effect of 50% or more. The effect is printed as a negative number. Many of the other results were omitted from the sample, so strong results are more common in it than they were.

Molecular target: human ether-à-go-go-related gene (hERG) potassium channel (human, UniProt Q12809)
Assay: primary screen, population patch clamp on CHO cells stably expressing hERG; higher = less effect of the substance
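Further: peak tail current of the secondary pulse compared with the same well before compound.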

Chain of human ether-à-go-go-related gene (hERG) potassium channel (Q12809 whole entry, looked up): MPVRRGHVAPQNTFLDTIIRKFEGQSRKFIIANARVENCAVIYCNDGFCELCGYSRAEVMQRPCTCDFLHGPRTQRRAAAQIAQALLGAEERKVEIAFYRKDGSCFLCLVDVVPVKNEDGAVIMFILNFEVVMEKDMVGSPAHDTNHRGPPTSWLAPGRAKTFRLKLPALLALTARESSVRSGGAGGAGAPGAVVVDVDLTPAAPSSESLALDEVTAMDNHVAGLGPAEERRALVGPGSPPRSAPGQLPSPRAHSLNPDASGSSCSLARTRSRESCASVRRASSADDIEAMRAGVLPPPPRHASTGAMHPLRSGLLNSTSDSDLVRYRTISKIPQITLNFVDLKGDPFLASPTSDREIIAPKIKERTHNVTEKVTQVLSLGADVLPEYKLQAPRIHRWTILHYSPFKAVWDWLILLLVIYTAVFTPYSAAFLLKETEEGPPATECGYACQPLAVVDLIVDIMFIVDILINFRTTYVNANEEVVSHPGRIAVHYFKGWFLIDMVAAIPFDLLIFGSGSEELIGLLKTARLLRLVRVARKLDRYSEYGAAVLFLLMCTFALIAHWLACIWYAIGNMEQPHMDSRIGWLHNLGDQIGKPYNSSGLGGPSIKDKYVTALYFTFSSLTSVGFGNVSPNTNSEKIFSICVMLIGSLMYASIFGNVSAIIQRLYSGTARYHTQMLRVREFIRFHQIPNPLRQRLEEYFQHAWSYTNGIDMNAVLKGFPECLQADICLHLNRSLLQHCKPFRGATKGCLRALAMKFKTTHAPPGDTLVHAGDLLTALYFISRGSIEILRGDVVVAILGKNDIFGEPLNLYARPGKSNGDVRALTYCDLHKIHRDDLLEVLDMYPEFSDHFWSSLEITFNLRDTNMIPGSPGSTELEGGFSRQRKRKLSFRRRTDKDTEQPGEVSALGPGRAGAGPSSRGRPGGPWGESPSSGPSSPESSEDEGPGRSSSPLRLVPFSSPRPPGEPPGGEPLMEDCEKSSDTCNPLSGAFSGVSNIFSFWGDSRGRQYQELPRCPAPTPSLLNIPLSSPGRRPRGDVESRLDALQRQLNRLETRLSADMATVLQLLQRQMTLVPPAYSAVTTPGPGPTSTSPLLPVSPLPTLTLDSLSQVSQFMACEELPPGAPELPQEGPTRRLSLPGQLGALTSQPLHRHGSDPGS

SMILES | hERG current change (%, negative = inhibition) at 10uM
Clc1ccc(SCCCCn2ccnc2)cc1 | -53%
COc1cc(C(=O)N/N=C/c2ccc(OC)c(CN3CCN(c4ccc(F)cc4)CC3)c2)ccc1O | -75.3%
Cc1nc(N(C)Cc2ccccc2)c2nnn(Cc3ccccc3)c2n1 | -37.9%
CCS(=O)(=O)Nc1ccc(Cc2ccc(NS(=O)(=O)CC)cc2)cc1 | -7.91%
O=P(CCCCCCCCCP(=O)(c1ccccc1)c1ccccc1)(c1ccccc1)c1ccccc1 | -56.1%
N#Cc1cc2c(=O)n3ccccc3nc2n(-c2ccc(Cl)cc2)c1=O | 5.19%
Cc1c(C)n(CCCN(C)C)c2ncnc(Nc3ccccc3)c12 | -29.3%
COc1ccc(C(=O)NC2CCC(O)CC2)cc1S(=O)(=O)NCc1ccc(Cl)cc1 (centres unmarked) | -6.07%
O=C(NC(=S)N1CCN(c2ccc([N+](=O)[O-])cc2)CC1)c1ccc(F)cc1 | -58.5%
CC(C)COP(=O)(OCC(C)C)C(O)c1ccccc1F (centres unmarked) | -1.27%
O=C(O)C(=O)O.OC(CNC1CCCc2ccccc21)COc1c(Cl)cccc1Cl (centres unmarked) | -56.5%
Cc1ccc2c(CN(C)Cc3cccc(Cl)c3)cc(=O)oc2c1C | 12%
CCOc1cccc(CNCCO)c1OCc1ccc(Cl)cc1.Cl | -53.2%
CCOC(=O)Cc1c(C)nc2c(-c3ccccc3)c[nH]n2c1=O | 2.48%
CN(CC(=O)Nc1ccc(F)c(F)c1F)C(=O)CC1OC(=O)c2ccccc21 (centres unmarked) | -27.6%
Cc1ccc(NNC(=O)C(O)(c2cccc(C(F)(F)F)c2)c2cccc(C(F)(F)F)c2)cc1 | -7.55%
COc1ccc(CCNC(=O)c2cc3ccccn3n2)c(OC)c1OC | -3.41%
COC(=O)c1sc2nc(CN3CCOCC3)nc(N3CCOCC3)c2c1C | 1.53%
C=CCn1c(Cc2cccs2)nnc1SCC(=O)NCc1ccco1 | -1.47%
CCOc1ccccc1N(CC(=O)NC1CCCCC1)C(=O)CNC(=O)c1ccco1 | 8.1%
CCCN(CC1CCCO1)C(=O)c1cc(COc2ccc(F)cc2F)on1 (centres unmarked) | -15%
CCCc1cc(=O)oc2cc(C)cc(OCC(=O)NCCN3CCOCC3)c12 | 6.05%
Cn1c(-c2ccc(Br)cc2)cnc1NCc1ccc(C#N)cc1.O=C(O)C(=O)O | -76.6%
COc1ccccc1Nc1nc(N)nc(CSc2ncccn2)n1 | -24.2%
Cc1ccc(Cl)cc1Nc1nc(-c2sc(NC(=O)c3ccco3)nc2C)cs1 | 3.48%
O=C(O)CN(Cc1ccccc1)S(=O)(=O)c1ccc(F)cc1 | 2.09%
CCc1cccc(C)c1N(C(=O)Cn1c(CO)nc2ccccc21)C(C)COC (centres unmarked) | -5.89%

SMILES | hERG current change (%, negative = inhibition) at 10uM
O=C(c1ccc2nsnc2c1)N1CCN(c2ccc([N+](=O)[O-])cc2)CC1 | -75.5%
NC(=O)NCCCC(=O)OCC(=O)c1ccc2ccccc2c1 | 13.4%
CCCCC(=O)Nc1cc(OCC)c(NC(=O)c2ccccc2[N+](=O)[O-])cc1OCC | -4.27%
CCCN(C(=O)c1cn(-c2ccccc2)nc1-c1ccc(OC)cc1)C1CCS(=O)(=O)C1 (centres unmarked) | -22.8%
CCOC(=O)N1CCN(C(=O)c2ccc3nc4ccc(Cl)cc4c(=O)n3c2)CC1 | -45.9%
COc1cc(S(=O)(=O)N(CCc2ccccc2)Cc2cccs2)ccc1-n1cnnn1 | -3.57%
COc1ccc(C(=O)Nn2c(CC(C)C)nc3cc(Cl)ccc3c2=O)c(OC)c1 | 13.4%
Cc1noc(C(=O)Nc2c(C)nn(Cc3ccccc3)c2C)c1Cl | 4.71%
O=C(NCC(O)c1ccccc1)c1ccc(Cl)c(S(=O)(=O)N2CCCCC2)c1 (centres unmarked) | 8.95%
COc1ccc(NC(=O)CO/N=C2/CCCc3nonc32)c(OC)c1 | 11.1%
COc1cc(OC)cc(C(=O)Nc2ccc3nc4n(c(=O)c3c2)CCCC4)c1 | 11.2%
CC(=O)N1CCN(C(=O)CCc2nc3sc4c(c3c(=O)[nH]2)CCCC4)CC1 | 5.61%
Cc1nc2cc(NC(=O)Nc3ccc(Br)cc3)ccc2o1 | 9.81%
Cc1[nH]c(-c2ccc(F)cc2)cc1C(=O)N1CCN(c2ccccc2)CC1 | -58.8%
COc1ccc(CNC(=O)[C@H](C)N2C(=O)N3CCc4c([nH]c5ccc(OC)cc45)[C@@]3(C)C2=O)cc1 | 9.36%
CCc1ccc(NC(=O)Nc2ccncc2)cc1 | -20.9%
CCc1ccc(NC(=O)CS(=O)CC(=O)NC(C)CCc2ccco2)cc1 (centres unmarked) | 9.65%
COc1ccc(-c2cc(-c3ccc(Br)cc3)nc3ncnn23)cc1OC | -34.4%
O=C(Nc1ncccc1O)c1cccc(S(=O)(=O)NCc2ccccc2)c1 | -20.3%
COc1ccc(C2C(C#N)=C(N)OC3=C2C(=O)CC(C)(C)C3)cc1 (centres unmarked) | 12.8%
O=C(CCCn1c(=O)c2sccc2n(Cc2ccc(F)cc2)c1=O)NCc1ccco1 | -30.2%
COc1ccc(C(=O)Nc2ccc(NC(C)=O)cc2)cc1S(=O)(=O)N(C)Cc1ccccc1 | 10.3%
COc1cccc(N2CCN(C(=O)c3cc(C)oc3C)CC2)c1 | 6.8%
CC(=O)c1ccc2c(c1)OCCOCCOCCO2 | 8.76%
CCN(CC)C(=O)C1CCC(CNS(=O)(=O)c2cccc3nsnc23)CC1 (centres unmarked) | 2.47%
Cc1c(Br)c([N+](=O)[O-])nn1CC(=O)NCc1ccccc1 | -2.99%
